MITF inh – MITF inhibitors, primary screen, biochemical, AlphaScreen, human | Microphthalmia-associated transcription factor (Homo sapiens), O75030 | AlphaScreen MITF homodimerization, bead proximity signal | inhibition, % at 2.6 µM | 650,000 compounds, 0.91% hits; in the data active = inhibition above about 50%;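 also: 0% = vehicle wells with protein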
TEAD-YAP block – TEAD-YAP interaction inhibition, primary screen, TEAD-YAP interaction inhibitor project, luminescence, HEK-TIYL cells; TEAD-Gal4/YAP UAS-luciferase luminescence; inhibition, % at 9.12 µM; 640,000 compounds, 1.4% hits; in the data active = inhibition above about 32%;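 also: 0% = median of test compound wells and 100% = reference inhibitor wells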
GPR151 activ – activators of human GPR151, primary screen, cell-based, PathHunter beta-arrestin, luminescence | PathHunter beta-arrestin GPR151 cells | G-protein coupled receptor 151 (Homo sapiens), Q8TDV0 | 650,000 compounds, 1% hits | activation, % at 11.2 µM; in the data active = activation above about 4.9%;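 also: 0% = median of compound wells and 100% = cells with positive control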
Target sequence (Q8TDV0 whole entry, looked up): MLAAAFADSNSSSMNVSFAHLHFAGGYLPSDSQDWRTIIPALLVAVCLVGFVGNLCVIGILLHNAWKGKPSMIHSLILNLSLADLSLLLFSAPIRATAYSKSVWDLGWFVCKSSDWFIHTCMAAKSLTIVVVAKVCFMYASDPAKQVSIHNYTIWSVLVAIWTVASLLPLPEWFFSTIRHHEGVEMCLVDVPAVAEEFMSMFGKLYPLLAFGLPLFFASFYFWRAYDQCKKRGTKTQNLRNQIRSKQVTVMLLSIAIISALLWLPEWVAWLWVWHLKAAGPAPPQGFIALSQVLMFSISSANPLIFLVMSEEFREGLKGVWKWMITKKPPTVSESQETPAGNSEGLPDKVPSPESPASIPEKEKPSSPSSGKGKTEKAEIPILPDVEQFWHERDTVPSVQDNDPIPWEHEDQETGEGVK
FBW7 act – FBW7 E3 ligase activators, primary screen, biochemical, AlphaScreen, human; F-box/WD repeat-containing protein 7 (Homo sapiens), Q969H0; AlphaScreen FBW7–phospho-cyclin E peptide binding, activator screen; normalized activity (activation), % at 26.1 µM; 650,000 compounds, 0.13% hits; in the data active = normalized activity above about 1.9%;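 also: purified mutant Fbw7 with reduced substrate affinity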
MITF inh conf – MITF inhibitors, retest of hits, confirmation, biochemical, AlphaScreen, triplicate | 4,700 compounds, 16% hits | inhibition, % at 2.6 µM | AlphaScreen MITF homodimerization, biotin/His-MITF beads | shares compounds with MITF inh;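 active = inhibition above a cutoff derived from the DMSO control wells, cut at about 28% in these data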;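 also: 0% = MITF dimer wells with DMSO only; inhibitors lower the bead chemiluminescence by keeping MITF from dimerizing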
AS interf ctr – AlphaScreen optical interference compounds, counter-screen for MITF inhibitor project, biochemical, triplicate; 4,700 compounds, 7.6% hits; LysRS AlphaScreen counterscreen, signal interference; AID 1259376, 2018; inhibition, % at 2.6 µM; shares compounds with MITF inh;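 active = inhibition above a cutoff derived from the DMSO control wells, cut at about 30% in these data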
* = called active by the depositor; · = no result given. Rows were chosen to be rich in hits. Some 3.5% of all compounds tested hit in one or more screens of this group.

SMILES | MITF inh | TEAD-YAP block | GPR151 activ | FBW7 act | MITF inh conf | AS interf ctr
CCN(Cc1ccco1)C(=O)Cn1nc2c(C)cc3ccccc3n2c1=O | -3.5 | -5.6 | 0.3 | 0.1 | · | ·
CC1CC(=O)N(c2ccc(N3CCCCCC3)c([N+](=O)[O-])c2)C1=O (stereo unspecified) | -0.5 | -6.2 | -0.7 | 0.0 | · | ·
O=C(CN1CCN(C/C=C/c2ccccc2)CC1)NCc1ccccc1 | 73.5* | 10.3 | 0.0 | -0.2 | 6.3 | -10.6
C=CCn1c(SCc2nc3ccccc3[nH]2)nc2sc(CC)cc2c1=O | 1.0 | -7.2 | -0.8 | -0.1 | · | ·
CCCc1nnc(SCC(=O)Nc2cc(C)on2)n1CC | 74.2* | -3.4 | 1.2 | -0.1 | 3.9 | 12.0
Cc1cccc(NC(=O)c2ccc(COc3ccccc3Br)cc2)n1 | 69.5* | 1.1 | -0.7 | -0.4 | -5.0 | -4.9
Cc1ccc2nc3sc(C(=O)N4CCCC(C)C4)c(N)c3cc2c1 (stereo unspecified) | 5.0 | -4.9 | -0.9 | -0.1 | · | ·
Nc1nonc1-c1noc(-c2ccc(Cl)cc2Cl)n1 | 13.4 | -28.1 | -0.6 | 0.0 | · | ·
O=C(Nc1ccc2[nH]ncc2c1)[C@H]1CCCN1C(=O)C(O)c1ccc(Cl)cc1 (stereo partly specified) | 4.8 | -1.3 | -0.7 | -0.3 | · | ·
Fc1ccccc1N1CCN(Cc2ccccn2)CC1 | 55.7* | -11.1 | -0.5 | -0.2 | -1.1 | 9.8
O=C1CCCC2=C1C(c1ccc(F)cc1)Nc1ccc(C(=O)c3ccccc3)cc1N2 (stereo unspecified) | 12.3 | 21.8 | -1.6 | 0.1 | · | ·
Cc1cc(OCCN2CCC(C)CC2)ccc1[N+](=O)[O-] | 51.9* | -30.5 | -0.1 | -0.1 | 0.9 | 7.9
O=C(Cc1ccccc1)N/N=C/c1ccccn1 | 2.1 | -16.6 | -0.5 | -0.2 | · | ·
O=C(O)CC(CCc1ccccc1)CC(=O)O | 61.1* | 18.0 | 0.1 | 0.4 | 18.3 | 15.7
CCN(CC)S(=O)(=O)c1cc(C(=O)Nc2cccc(O)c2)ccc1Cl | 8.7 | 73.2* | -0.5 | 0.5 | · | ·
COc1ccc(C(=O)CN2CCN(C)CC2)cc1 | 76.5* | -7.0 | 0.0 | 0.2 | -0.3 | 4.3
C1=CC2CC1CC2CN1CCN(C2CCCC2)CC1 (stereo unspecified) | 66.5* | 0.6 | -0.1 | -0.1 | -17.7 | -3.6
CSc1cccc(NC(=O)c2nnn(Cc3ccc(C(C)C)cc3)c2N)c1 | -11.7 | -33.1 | -0.6 | -0.1 | · | ·
CCOC(=O)C1CCN(c2c(NCc3ccc(N(C)C)cc3)c(=O)c2=O)CC1 | 5.3 | 0.9 | 0.9 | 0.0 | · | ·
CCN(CC)C(=O)Cn1cnc2sc(C(=O)Nc3cc(OC)ccc3OC)c(C)c2c1=O | 3.2 | 0.0 | -0.4 | 0.0 | · | ·
Cc1cc(N/C=C\C(=O)c2cccs2)no1 | 4.8 | -43.5 | -1.7 | -0.1 | · | ·
CC(O)CNC(=O)C12CC3CC(CC(C3)C1)C2 (stereo unspecified) | 4.8 | 6.5 | -0.3 | 0.0 | · | ·
O=C(CN1CCN(C(=O)NCc2ccc(Cl)cc2)CC1)c1cccs1 | 58.9* | 3.5 | -2.4 | 1.1 | 7.9 | 18.9
CCN1CCN(CCOc2ccc([N+](=O)[O-])c(C)c2)CC1 | 64.9* | -14.4 | -0.9 | 0.5 | 6.9 | 7.1
OCCCNc1ncnc2sccc12 | -3.6 | 5.5 | 2.8 | 0.0 | · | ·
SMILES | MITF inh | TEAD-YAP block | GPR151 activ | FBW7 act | MITF inh conf | AS interf ctr
Cc1ccc2c(c1)CN(CCNC(=O)CCc1ccco1)CC(C)O2 (stereo unspecified) | 12.9 | -0.2 | 0.7 | 0.0 | · | ·
CSc1ccc(/C=C2/SC(=NCC(=O)O)NC2=O)cc1 | -16.6 | 1.9 | -1.5 | -0.1 | · | ·
CS(=O)(=O)N1CCN(C2CCCC2)CC1 | 21.4 | 2.9 | 0.7 | -0.1 | · | ·
Ic1ccc(OCCN2CCNCC2)cc1 | 62.6* | 5.8 | -0.8 | -0.3 | -18.2 | -2.1
COc1ccc(-c2cc(C(F)(F)F)n3ncc(C(=O)N4CCCc5ccccc54)c3n2)cc1 | 3.1 | -9.6 | 1.8 | -0.1 | · | ·
COc1cc(CN2CCN(Cc3cccc4ccccc34)CC2)c([N+](=O)[O-])cc1OC | 70.1* | -15.4 | 2.3 | -0.2 | 11.9 | 0.1
Cc1onc(-c2c(Cl)cccc2Cl)c1C(=O)N(C)c1ccccc1 | -17.5 | -5.3 | -1.1 | 0.0 | · | ·
Cc1cc(-c2cncnc2C2CCCN(CC(=O)N3CCc4ccccc43)C2)on1 (stereo unspecified) | 10.4 | -5.8 | 0.1 | -0.1 | · | ·
COc1cccc(CN2CCN(c3ncccn3)CC2)c1 | 29.9 | -5.6 | 0.0 | 0.0 | · | ·
CC(C)(C)c1csc(CN2CCN(CC(=O)NC3CCCCC3)CC2)n1 | 26.5 | 0.9 | 1.1 | -0.3 | · | ·
COc1ccc(OC)c(CN2CCC(N3CCCCC3)CC2)c1 | 52.3* | 8.3 | 0.0 | -0.1 | 9.7 | 8.6
CCOc1ccc(OCCCCN2CCNCC2)cc1 | 65.2* | -19.6 | -0.3 | 0.0 | 11.4 | 11.8
C=CCc1cc(OC)ccc1OCCCCn1cncn1 | 76.0* | 4.9 | -0.6 | 0.5 | -19.6 | -0.5
COC(=O)c1ccc(NC(=O)CN2CCN(Cc3nc4ccccc4n3C)CC2)cc1 | 70.3* | 2.1 | -0.4 | -0.2 | 3.4 | 20.3
CC1(C)C2CC=C(COCC(O)CN3CCN(Cc4ccc5c(c4)OCO5)CC3)C1C2 (stereo unspecified) | 70.5* | 4.4 | 3.1 | -0.3 | 2.1 | 1.9
CCOc1cc(C(Nc2ccccn2)c2ccc3cccnc3c2O)ccc1O (stereo unspecified) | 49.9 | -6.6 | 0.2 | -1.1 | · | ·
CC1(C)C2CC=C(CN3CCN(Cc4ccc5c(c4)OCO5)CC3)C1C2 (stereo unspecified) | 64.3* | 7.2 | 0.5 | 0.2 | -2.6 | 4.0
CC(C)c1ccc(OCC(=O)NCCS(=O)(=O)N2CCc3ccccc32)cc1 | 80.5* | 3.2 | 0.8 | -0.1 | -7.2 | -2.3
O=C(NCCN1CCOCC1)c1cc(-c2ccc(F)cc2)nc2ccc(Br)cc12 | -17.1 | 5.7 | 1.3 | 0.1 | · | ·
CC(NCc1ccc([N+](=O)[O-])cc1)C1COc2ccccc2O1 (stereo unspecified) | 62.0* | -6.3 | -0.2 | 0.1 | -11.5 | -5.5
Fc1ccc(CN2CCN(CC3CC4C=CC3C4)CC2)cc1 (stereo unspecified) | 78.6* | 7.5 | -0.3 | 0.0 | 6.6 | 19.6
CCN1C(=O)/C(=C/c2ccco2)S/C1=N/S(=O)(=O)c1ccc(C)cc1 | 52.9* | -3.5 | 0.4 | 0.1 | 9.8 | 5.3
N#C/C(=C\c1c(F)cccc1Cl)C(=O)Nc1ccc(C(=O)O)cc1 | 4.9 | 2.6 | 0.4 | 0.1 | · | ·
CCCNS(=O)(=O)c1ccc(CN2C(=O)c3cccnc3C2=O)cc1 | 3.6 | -5.2 | -0.3 | -0.2 | · | ·
O=C(C1CCCN1S(=O)(=O)c1cccc2cccnc12)N1CCc2ccccc21 (stereo unspecified) | 73.1* | 7.6 | 0.9 | 0.0 | -17.5 | -4.4

Screening results: PubChem, The Scripps Research Institute Molecular Screening Center
